# Results reported in PubChem BioAssay (NCI).
# This is part of a sample that, as a whole, favours compounds with a hit. Of some 83,000 tested, about 20% had one in any assay.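 Activity criterion: percent growth below 10, measured after cells in 96-well plates were exposed to a single compound concentration for 48 hours.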 A number with no mark means an inactive call. The source made the active and inactive calls.
# System: 786-0 renal
# Experiment: NCI-60 one-dose screen, 48 h (100 = growth as untreated, 0 = no growth, -100 = all killed)
# Details: 10 µM unless noted
row,SMILES,growth
1,O=[N+]([O-])c1cccc2cc(S(=O)(=O)O)ccc12,100%
2,COc1ccc(SC2c3ccc(O)cc3Oc3nc(N)c(C#N)c(N)c32)cc1 (stereo not drawn),81.6%
3,Nc1nccc2c1ccn2-c1cccc(NC(=O)c2ccc(N3CCOCC3)c(C(F)(F)F)c2)c1,-38.9% (active)
4,COc1ccc(OC)c(NCC(=O)n2nc(/C=C\c3ccc(O)c(OC)c3)cc2/C=C\c2ccc(O)c(OC)c2)c1,-7.3% (active)
5,O=C(Nc1ccc(-n2cc(-c3ccncc3)c(-c3ccc(O)c(Cl)c3)n2)cc1)c1cc(C(F)(F)F)cc(C(F)(F)F)c1,53.1%
6,CC(C)(C)OC(=O)N1CCN(CCn2cc(C(F)(F)F)c3c(Cl)ncnc32)CC1,107%
7,COc1cc([C@@H]2c3cc4c(cc3C(OC3O[C@@H]5COC(C)O[C@H]5[C@H](O)[C@H]3O)C3COC(=O)[C@@H]32)OCO4)cc(OC)c1O (stereo partly drawn),-13.1% (active)
8,CNCCCOc1c(Br)cc(CCNC(=O)/C(Cc2cc(Br)c(OC)c(Br)c2)=N/O)cc1Br,-80.8% (active)
9,CCCCCCCCN(CCCCCCCC)CC(O)c1cc(-c2ccccc2)nc2ccc(OC)cc12 (stereo not drawn),82.6%
10,CC(C)(C)NC(C1=CC(C)(C)c2ccccc2C1=O)c1ccccc1 (stereo not drawn),-94% (active)
11,CCOC(=O)C1CSC(C)(C(=O)OCC)N1 (stereo not drawn),90.8%
12,COc1ccc(-c2coc3c(CO)c(O)ccc3c2=O)cc1,90.3%
13,O=C(Cn1c2ccccc2c2ccncc21)N/N=C/c1c[nH]c2ccccc12,44%
14,CCCCC(=O)Nc1nc2ccc(SCCC)cc2s1,65%
15,O=C(COc1ccc(Cl)cc1Cl)N1N=C(c2ccc(Cl)cc2Cl)CC1(O)c1cc(F)c(Cl)cc1Cl (stereo not drawn),101%
16,Nc1nccc2c1ccn2-c1ccc(NC(=O)Nc2cccc(C(F)(F)F)c2)cc1,110%
17,COc1ccc(CNc2nc3ccccc3c3c(=O)c4ccccc4sc23)cc1OC,76.8%
18,O=C1CCC(=O)N1C1CCCCC1,106%
19,Nc1ccc(S(=O)(=O)Nc2ccnn2-c2ccccc2)cc1,105%
20,COc1ccc(C2=NN(C(=O)COc3ccc(Cl)cc3)C(O)(c3cc(F)c(Cl)cc3Cl)C2)cc1OC (stereo not drawn),-74.9% (active)

row,SMILES,growth
1,NCC(=O)NS(=O)(=O)OC[C@H]1O[C@@H](n2cnc3c(N)ncnc32)[C@H](O)[C@@H]1O,-7.02% (active)
2,CCCC(=O)Oc1ccc(/C(=C(\C)c2ccc(Cl)cc2)c2ccc(OCCN(CC)CC)cc2)cc1,-89.6% (active)
3,O=C(NCCNc1nccc(-c2c(-c3cccc(O)c3)nc3sccn23)n1)c1ccc(N2CCOCC2)c(C(F)(F)F)c1,60.1%
4,C#C[C@@]1(O)[C@@H](CO)O[C@@H](n2cc(Br)c3c(Cl)ccnc32)[C@@H]1O,33.5%
5,CN(C)c1ccc(/C=N/N=C(N)N)cc1,103%
6,C=C1c2c(Cl)ccc(O)c2C(O)=C2C(=O)[C@]3(O)C(O)=C(C(N)=O)C(=O)[C@@H](N(C)C)[C@@H]3[C@@H](O)[C@H]12,8.22% (active)
7,O=C(Nc1ccccc1Cl)c1c[nH]c(=O)c(-c2ccc(N3CCCOC4(CC4)C3)cc2)c1,68.2%
8,Cc1ccc2oc(=O)cc(C3C(C#N)=C(N)Oc4c3ccc3ccccc43)c2c1 (stereo not drawn),81.3%
9,COc1ccc2c(-c3ccc(F)cc3)c(C#N)c(=NC(C)=O)oc2c1,33.4%
10,O=C(Nc1ccc(-n2ccc3c(NC(=O)c4ccccc4)ncnc32)cc1)c1cccc(C(F)(F)F)c1,56.2%
11,C=C1C(=O)O[C@H]2[C@H]1CC/C(COC(=O)n1ccnc1C)=C\CC[C@@]1(C)O[C@@H]21,95.7%
12,CCn1cc(C(=O)O)c(=O)c2cc(F)c(N3CCN(CC(=O)Nc4ccc(C(C)=O)cc4)CC3)cc21,98%
13,COc1ccc(Cl)cc1NC(=O)c1cc2c([nH]1)-c1nc(NC(=O)C(C)(C)C)sc1CC2,93.2%
14,COc1ccccc1P(c1ccccc1OC)c1ccccc1OC,106%
15,Nc1nc(=S)ss1,107%
16,CCCOC(=O)c1ccc([N+](=O)[O-])o1,108%
17,O=C(CSc1nnc(-c2ccc(Cl)cc2)o1)Nc1ccc(C(=O)/C=C/c2ccccc2)cc1,97.8%
18,Cc1ccc(NC(=O)CN2CCOCC2)cc1Cl,95%
19,CCCCCC/C=N/Nc1ccc([N+](=O)[O-])cn1,94.7%

# System: COLO 205 colon
# Experiment: as above
# Details: 10 µM unless noted
row,SMILES,growth
1,O=[N+]([O-])c1cccc2cc(S(=O)(=O)O)ccc12,105%
2,COc1ccc(SC2c3ccc(O)cc3Oc3nc(N)c(C#N)c(N)c32)cc1 (stereo not drawn),115%
3,Nc1nccc2c1ccn2-c1cccc(NC(=O)c2ccc(N3CCOCC3)c(C(F)(F)F)c2)c1,-38.6% (active)
4,COc1ccc(OC)c(NCC(=O)n2nc(/C=C\c3ccc(O)c(OC)c3)cc2/C=C\c2ccc(O)c(OC)c2)c1,-46.8% (active)
5,O=C(Nc1ccc(-n2cc(-c3ccncc3)c(-c3ccc(O)c(Cl)c3)n2)cc1)c1cc(C(F)(F)F)cc(C(F)(F)F)c1,82.6%
6,CC(C)(C)OC(=O)N1CCN(CCn2cc(C(F)(F)F)c3c(Cl)ncnc32)CC1,102%
7,COc1cc([C@@H]2c3cc4c(cc3C(OC3O[C@@H]5COC(C)O[C@H]5[C@H](O)[C@H]3O)C3COC(=O)[C@@H]32)OCO4)cc(OC)c1O (stereo partly drawn),60.6%
8,CNCCCOc1c(Br)cc(CCNC(=O)/C(Cc2cc(Br)c(OC)c(Br)c2)=N/O)cc1Br,-72% (active)
9,CCCCCCCCN(CCCCCCCC)CC(O)c1cc(-c2ccccc2)nc2ccc(OC)cc12 (stereo not drawn),85.7%
10,CC(C)(C)NC(C1=CC(C)(C)c2ccccc2C1=O)c1ccccc1 (stereo not drawn),-91.5% (active)
11,CCOC(=O)C1CSC(C)(C(=O)OCC)N1 (stereo not drawn),105%
12,COc1ccc(-c2coc3c(CO)c(O)ccc3c2=O)cc1,115%
13,O=C(Cn1c2ccccc2c2ccncc21)N/N=C/c1c[nH]c2ccccc12,88.2%
14,CCCCC(=O)Nc1nc2ccc(SCCC)cc2s1,51.6%
15,O=C(COc1ccc(Cl)cc1Cl)N1N=C(c2ccc(Cl)cc2Cl)CC1(O)c1cc(F)c(Cl)cc1Cl (stereo not drawn),95.4%
16,Nc1nccc2c1ccn2-c1ccc(NC(=O)Nc2cccc(C(F)(F)F)c2)cc1,92.1%
17,COc1ccc(CNc2nc3ccccc3c3c(=O)c4ccccc4sc23)cc1OC,79.4%
18,O=C1CCC(=O)N1C1CCCCC1,101%
19,Nc1ccc(S(=O)(=O)Nc2ccnn2-c2ccccc2)cc1,109%
20,COc1ccc(C2=NN(C(=O)COc3ccc(Cl)cc3)C(O)(c3cc(F)c(Cl)cc3Cl)C2)cc1OC (stereo not drawn),-56.6% (active)

row,SMILES,growth
1,NCC(=O)NS(=O)(=O)OC[C@H]1O[C@@H](n2cnc3c(N)ncnc32)[C@H](O)[C@@H]1O,48.5%
2,CCCC(=O)Oc1ccc(/C(=C(\C)c2ccc(Cl)cc2)c2ccc(OCCN(CC)CC)cc2)cc1,-84% (active)
3,O=C(NCCNc1nccc(-c2c(-c3cccc(O)c3)nc3sccn23)n1)c1ccc(N2CCOCC2)c(C(F)(F)F)c1,43.4%
4,C#C[C@@]1(O)[C@@H](CO)O[C@@H](n2cc(Br)c3c(Cl)ccnc32)[C@@H]1O,17.2%
5,CN(C)c1ccc(/C=N/N=C(N)N)cc1,54.7%
6,C=C1c2c(Cl)ccc(O)c2C(O)=C2C(=O)[C@]3(O)C(O)=C(C(N)=O)C(=O)[C@@H](N(C)C)[C@@H]3[C@@H](O)[C@H]12,22.5%
7,O=C(Nc1ccccc1Cl)c1c[nH]c(=O)c(-c2ccc(N3CCCOC4(CC4)C3)cc2)c1,81.4%
8,Cc1ccc2oc(=O)cc(C3C(C#N)=C(N)Oc4c3ccc3ccccc43)c2c1 (stereo not drawn),70.3%
9,COc1ccc2c(-c3ccc(F)cc3)c(C#N)c(=NC(C)=O)oc2c1,106%
10,O=C(Nc1ccc(-n2ccc3c(NC(=O)c4ccccc4)ncnc32)cc1)c1cccc(C(F)(F)F)c1,51.9%
11,C=C1C(=O)O[C@H]2[C@H]1CC/C(COC(=O)n1ccnc1C)=C\CC[C@@]1(C)O[C@@H]21,89.8%
12,CCn1cc(C(=O)O)c(=O)c2cc(F)c(N3CCN(CC(=O)Nc4ccc(C(C)=O)cc4)CC3)cc21,121%
13,COc1ccc(Cl)cc1NC(=O)c1cc2c([nH]1)-c1nc(NC(=O)C(C)(C)C)sc1CC2,78.1%
14,COc1ccccc1P(c1ccccc1OC)c1ccccc1OC,87.1%
15,Nc1nc(=S)ss1,112%
16,CCCOC(=O)c1ccc([N+](=O)[O-])o1,120%
17,O=C(CSc1nnc(-c2ccc(Cl)cc2)o1)Nc1ccc(C(=O)/C=C/c2ccccc2)cc1,116%
18,Cc1ccc(NC(=O)CN2CCOCC2)cc1Cl,102%
19,CCCCCC/C=N/Nc1ccc([N+](=O)[O-])cn1,98%
